The structures appear in SMILES notation.

The assay deals with HepG2. Put plainly: GSK_TCMDC: Percent inhibition of human HepG2 cell line. Test compounds present at 10uM. It is filed as functional.
Usually Inhibition stands for the share of the control response that was lost under treatment. A low value points to a response near the control. As to `COc1ccc2[nH]ccc(=NN=Cc3ccc(N(C)C)cc3)c2c1`, the Inhibition is reported as 4%.
With `CCCc1cc(N2CCC(N3CCCC3)CC2)nc(Nc2ccc(OC)cc2)n1`, the Inhibition turned out to be 15%.
With `Cc1cccc2nc(-c3cccc(-c4ccc(NC(=O)CN5CCOCC5)cc4)c3)[nH]c12` the figure was 59%; with `CCc1cc2c(N)nc(N)nc2nc1-c1ccccc1`, 18%.
Compound `Cl.N=C(NCCc1ccc(Cl)c(Cl)c1)c1ccc2ccccc2c1` displayed an Inhibition of 60%.
With `CC(C)(C)C(=O)Nc1ccc(N2CCN(C(c3ccccc3)c3ccccc3)CC2)c(Cl)c1`, the Inhibition is recorded as 0%.
On to `COc1cc2nc(N3CCN(c4cc(C)ccc4C)CC3)nc(N)c2cc1OC.Cl`, for which the Inhibition turned out to be 66%.
With `CCOC(=O)c1c[nH]c2c(ccc3ccccc32)c1=O` the figure was 0%.
As for `O=C(Nc1cccnc1)c1cc(-c2cccnc2)nc2ccc(Br)cc12`, the Inhibition was found to be 9%.
As for `CCNc1cc(C(=O)N[C@@H](Cc2ccccc2)[C@H](O)CN[C@@H]2CCc3ccccc32)cc(N2CCCC2=O)c1`, the Inhibition turned out to be 0%.
Under `O=C(CCc1nc2c(cnn2-c2ccccc2)c(=O)[nH]1)NC1CCSc2ccccc21` (stereo not given) stands 10%.
Under `Nc1nccc2ccc(-c3ccc4ncccc4c3)cc12.O=C(O)C(F)(F)F` stands 97%; under `Cc1cc(-c2ccnc(Nc3cccc(C#N)c3)n2)cc(C)c1O`, 50%.
Under `COC(=O)Cc1ccc(N)c2ccccc12.Cl` stands 2%; under `OC(CNCCc1ccccc1)Cn1c2ccc(Cl)cc2c2cc(Cl)ccc21` (stereo not given), 53%.
As for `O=C(c1cc(-c2ccco2)n[nH]1)N1CCN(S(=O)(=O)c2ccc(Cl)cc2)CC1`, the Inhibition turned out to be 0%.
With `Cc1ccc(S(=O)(=O)O)cc1.N=C(N)NCCCC(=O)NCC(N)=O` the figure was 20%.
With `COc1ccc(C=Cc2ccc(-c3c(C)[nH]c(C)c(Cl)c3=O)cc2)cc1OC` the figure was 12%; with `O=C(Nc1cccc(CN2CCCN(Cc3cccc(F)c3)CC2)c1)c1ccc(Cl)c(Cl)c1.O=C(O)C(F)(F)F`, 28%.
Under `Cl.N=C(N)Nc1ccc(NC(=O)Nc2ccc(NC(=N)N)cc2)cc1` stands 0%.
As for `CCC(CC)N1C(=O)C(c2ccccc2)(c2ccccc2)N=C1N.O=CO`, the Inhibition worked out at 14%.
With `COc1cc2c(cc1OCCN1CCC(N3CCCC3)CC1)N(C(=O)/C=C/c1ccccc1Cl)CC2.Cl` the figure was 38%; with `CN1CCN(CCCN(Cc2cccc(-c3ccc(CNCc4ccc5c(c4)OCO5)cc3)c2)C(=O)Nc2ccccc2)CC1.O=C(O)C(F)(F)F`, 39%; with `CCCCCC(C)N/C(=N/c1ccccc1Br)Nc1ccc([N+](=O)[O-])cc1O` (stereo not given), 0%.
The compound `Cc1cc(N2CCCC2)nc(Nc2ccc(NC(=O)c3ccc4c(c3)OCO4)cc2)n1` returned an Inhibition of 26%.
As for `Cc1ccc2[nH]c(-c3ccccc3Nc3ccnc4cc(-c5nccs5)ccc34)nc2c1.Cl`, the Inhibition came out at 40%.
Under `Cc1ccc(C(NC(=O)Cc2ccccc2)c2ccc3cccnc3c2O)cc1` (stereo not given) stands 47%.
With `COc1ccc2ccc(F)c(CC(=O)N3CCOC(CNCc4cccc(-c5ccc(F)cc5)n4)C3)c2n1` (stereo not given) the figure was 5%; with `COc1cc(Cc2c(C)nc3nc(N)nc(N)c3c2C)c(Br)c(OC)c1OC.Cl`, 44%.
Under `COc1ccc(C2SCC(=O)N2CCc2ccc(OC)c(OC)c2)cc1` (stereo not given) stands 19%; under `OC(CN1CCN(Cc2ccccc2)CC1)Cn1c(-c2ccccc2)c(-c2ccccc2)c2ccccc21` (stereo not given), 0%.
The compound `CNCCNCc1ccc(-c2ccc(-c3nc4cccc(C)c4[nH]3)cc2)cc1.O=C(O)C(F)(F)F` gave an Inhibition of 19%.
As to `COc1ccccc1NS(=O)(=O)c1cc(C(=O)Nc2ccc(N3CCOCC3)c(S(=O)(=O)Nc3ccccc3Cl)c2)ccc1Cl`, the Inhibition was found to be 0%.
Under `CC(C)C[C@H]1C(=O)N[C@H](C2Cc3ccccc3C2)C(=O)N1[C@@H](C(=O)Nc1ccccc1OCc1ccccc1)c1ccc(F)cc1F` stands 12%.
Under `Cc1ccc(Nc2nc(N/N=C/c3cccc(O)c3)nc(Nc3ccc([N+](=O)[O-])cc3)n2)cc1C` stands 0%; under `Cl.c1ccc2cc(CNCCCN3CCN(CCCNCc4ccc5ccccc5c4)CC3)ccc2c1`, 60%; under `N=C(N)Nc1nc(-c2cccc(NC(=O)NCc3cccc4ccccc34)c2)cs1`, 14%.
With `COc1ccc(-c2cncc3ccc(C(=O)NCc4ccncc4)nc23)cc1` the figure was 25%; with `O=C(O)C(F)(F)F.Oc1ccc(CC2CCCN(c3nc(NCCCOc4ccccc4-c4ccccc4)nc(N4CCNCC4)n3)C2)cc1` (stereo not given), 56%; with `Cc1cc(N)c2cc(NC(=O)CCC(=O)Nc3ccc4nc(C)cc(N)c4c3)ccc2n1`, 0%.

The values are drawn from ChEMBL document CHEMBL1157539, “Thousands of chemical starting points for antimalarial lead identification” (Nature, 2010).
